From ChEMBL document CHEMBL1961873, “Compounds: GSK PKIS; Assays: Nanosyn kinase panel” (2012) come the findings set out here.

The target of experiment [1] is T1, Serine/threonine-protein kinase Nek9 (Homo sapiens) (UniProt Q8TD19).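 Further: each value is a mean percent inhibition of NEK9.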
T1 sequence (whole entry): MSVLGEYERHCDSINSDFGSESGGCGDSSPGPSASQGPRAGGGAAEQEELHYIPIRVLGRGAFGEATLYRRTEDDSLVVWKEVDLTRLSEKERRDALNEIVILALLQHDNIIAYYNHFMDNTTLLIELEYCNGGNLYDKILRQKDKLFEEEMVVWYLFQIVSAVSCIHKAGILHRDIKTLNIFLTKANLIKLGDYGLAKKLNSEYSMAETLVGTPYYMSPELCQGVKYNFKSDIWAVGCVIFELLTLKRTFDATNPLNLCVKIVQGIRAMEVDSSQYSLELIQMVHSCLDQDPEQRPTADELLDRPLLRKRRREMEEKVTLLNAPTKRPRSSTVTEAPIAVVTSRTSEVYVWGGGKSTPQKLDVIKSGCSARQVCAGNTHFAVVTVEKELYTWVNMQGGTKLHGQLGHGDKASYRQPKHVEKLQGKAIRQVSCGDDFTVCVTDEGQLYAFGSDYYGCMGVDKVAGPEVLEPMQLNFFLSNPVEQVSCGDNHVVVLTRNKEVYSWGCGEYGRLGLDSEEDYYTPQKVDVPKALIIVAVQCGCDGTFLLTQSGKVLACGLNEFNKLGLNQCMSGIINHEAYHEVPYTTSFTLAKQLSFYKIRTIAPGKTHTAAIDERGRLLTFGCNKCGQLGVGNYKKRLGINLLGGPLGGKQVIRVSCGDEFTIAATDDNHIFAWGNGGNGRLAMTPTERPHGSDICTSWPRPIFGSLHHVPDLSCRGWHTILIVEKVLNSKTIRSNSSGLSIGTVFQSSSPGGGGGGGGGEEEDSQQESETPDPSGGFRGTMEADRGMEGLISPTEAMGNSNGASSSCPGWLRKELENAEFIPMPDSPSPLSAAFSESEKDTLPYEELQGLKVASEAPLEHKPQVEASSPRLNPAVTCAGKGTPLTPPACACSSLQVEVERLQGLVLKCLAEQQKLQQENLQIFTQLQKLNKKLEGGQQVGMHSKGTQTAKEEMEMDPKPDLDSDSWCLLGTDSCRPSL
As to conditions: at 1 µM.

Experiment [2] concerns the target Serine/threonine-protein kinase PLK1 (Homo sapiens) (UniProt P53350). As to conditions: at 0.1 µM.
The target is the same in experiment [3]. The conditions noted are these: at 1 µM.
The target of experiment [4] is T2, Dual specificity protein kinase TTK (Homo sapiens) (UniProt P33981).
T2 sequence (whole entry): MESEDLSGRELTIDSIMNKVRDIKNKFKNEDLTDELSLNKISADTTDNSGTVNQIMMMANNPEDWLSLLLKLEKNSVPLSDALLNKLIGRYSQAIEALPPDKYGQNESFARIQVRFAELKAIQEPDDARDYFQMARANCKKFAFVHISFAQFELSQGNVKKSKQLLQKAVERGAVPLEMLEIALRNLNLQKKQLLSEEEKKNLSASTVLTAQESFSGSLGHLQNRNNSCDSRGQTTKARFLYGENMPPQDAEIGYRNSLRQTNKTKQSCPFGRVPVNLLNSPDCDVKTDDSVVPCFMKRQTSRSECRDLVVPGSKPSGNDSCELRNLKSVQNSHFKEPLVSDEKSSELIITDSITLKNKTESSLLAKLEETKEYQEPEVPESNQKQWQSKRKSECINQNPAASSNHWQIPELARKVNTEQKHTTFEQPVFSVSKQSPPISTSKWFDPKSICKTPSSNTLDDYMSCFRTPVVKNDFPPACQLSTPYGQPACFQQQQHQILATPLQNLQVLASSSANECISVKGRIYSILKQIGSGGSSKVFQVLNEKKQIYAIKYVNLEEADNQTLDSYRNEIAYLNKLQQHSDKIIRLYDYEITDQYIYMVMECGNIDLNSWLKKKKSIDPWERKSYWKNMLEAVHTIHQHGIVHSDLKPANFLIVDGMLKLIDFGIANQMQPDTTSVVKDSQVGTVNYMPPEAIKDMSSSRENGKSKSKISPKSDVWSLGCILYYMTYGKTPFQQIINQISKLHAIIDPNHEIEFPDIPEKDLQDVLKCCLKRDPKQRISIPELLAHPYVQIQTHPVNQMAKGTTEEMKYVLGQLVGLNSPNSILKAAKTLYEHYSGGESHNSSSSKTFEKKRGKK
As to conditions: at 0.1 µM.

The subject of experiment [5] is T3, Receptor-type tyrosine-protein kinase FLT3 (Homo sapiens), P36888 [D835Y].
T3 sequence (whole entry): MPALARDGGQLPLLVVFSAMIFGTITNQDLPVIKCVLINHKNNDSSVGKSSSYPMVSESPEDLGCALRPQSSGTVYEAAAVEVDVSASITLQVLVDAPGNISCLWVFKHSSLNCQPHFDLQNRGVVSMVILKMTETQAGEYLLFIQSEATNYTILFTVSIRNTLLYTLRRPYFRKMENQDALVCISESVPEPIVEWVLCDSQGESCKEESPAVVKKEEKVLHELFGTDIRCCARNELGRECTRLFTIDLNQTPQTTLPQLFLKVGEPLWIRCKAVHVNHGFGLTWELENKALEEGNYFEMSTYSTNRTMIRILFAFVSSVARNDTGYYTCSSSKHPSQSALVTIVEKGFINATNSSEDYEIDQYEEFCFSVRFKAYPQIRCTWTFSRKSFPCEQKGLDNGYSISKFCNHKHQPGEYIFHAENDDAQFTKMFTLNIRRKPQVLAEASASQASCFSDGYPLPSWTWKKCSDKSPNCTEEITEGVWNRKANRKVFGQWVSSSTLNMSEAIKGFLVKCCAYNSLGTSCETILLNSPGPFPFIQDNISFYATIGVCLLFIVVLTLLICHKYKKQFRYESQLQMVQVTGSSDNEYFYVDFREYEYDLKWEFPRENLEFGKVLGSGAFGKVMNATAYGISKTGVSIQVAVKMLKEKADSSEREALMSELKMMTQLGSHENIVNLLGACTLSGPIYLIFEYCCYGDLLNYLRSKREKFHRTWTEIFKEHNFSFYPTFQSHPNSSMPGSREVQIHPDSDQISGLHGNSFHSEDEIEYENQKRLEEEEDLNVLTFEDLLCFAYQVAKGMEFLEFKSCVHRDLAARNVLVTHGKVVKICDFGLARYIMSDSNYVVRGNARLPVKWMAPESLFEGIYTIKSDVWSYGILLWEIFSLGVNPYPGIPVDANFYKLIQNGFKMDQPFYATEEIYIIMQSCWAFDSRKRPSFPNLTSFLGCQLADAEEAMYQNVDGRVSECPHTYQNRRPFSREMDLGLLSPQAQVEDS
As to conditions: at 1 µM.

Experiment [6] has as its target Vascular endothelial growth factor receptor 3 (Homo sapiens) (UniProt P35916). The conditions noted are these: at 0.1 µM.
Experiment [7] has the same target. As to conditions: at 1 µM.
Experiment [8] deals with Macrophage colony-stimulating factor 1 receptor (Homo sapiens) (UniProt P07333). As to conditions: at 0.1 µM.
Experiment [9] has the same target. As to conditions: at 1 µM.
Experiment [10] has as its target Tyrosine-protein kinase Fyn (Homo sapiens) (UniProt P06241). The conditions noted are these: at 0.1 µM.
For experiment [11] the target is unchanged. The conditions noted are these: at 1 µM.
Experiment [12] addresses Tyrosine-protein kinase HCK (Homo sapiens) (UniProt P08631). The conditions noted are these: at 0.1 µM.
Experiment [13] shares this target. The conditions noted are these: at 1 µM.
For experiment [14], the target named is Insulin-like growth factor 1 receptor (Homo sapiens) (UniProt P08069). As to conditions: at 0.1 µM.
For experiment [15] the target is unchanged. The conditions noted are these: at 1 µM.
The target of experiment [16] is Insulin receptor (Homo sapiens) (UniProt P06213). As to conditions: at 0.1 µM.
For experiment [17] the target is unchanged. As to conditions: at 1 µM.
Experiment [18] addresses Insulin receptor-related protein (Homo sapiens) (UniProt P14616). The conditions noted are these: at 0.1 µM.
Experiment [19] shares this target. As to conditions: at 1 µM.
Experiment [20] concerns the target T4, Tyrosine-protein kinase ITK/TSK (Homo sapiens) (UniProt Q08881).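 Further: mean percent inhibition of ITK from the GSK PKIS screen.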
T4 sequence (whole entry): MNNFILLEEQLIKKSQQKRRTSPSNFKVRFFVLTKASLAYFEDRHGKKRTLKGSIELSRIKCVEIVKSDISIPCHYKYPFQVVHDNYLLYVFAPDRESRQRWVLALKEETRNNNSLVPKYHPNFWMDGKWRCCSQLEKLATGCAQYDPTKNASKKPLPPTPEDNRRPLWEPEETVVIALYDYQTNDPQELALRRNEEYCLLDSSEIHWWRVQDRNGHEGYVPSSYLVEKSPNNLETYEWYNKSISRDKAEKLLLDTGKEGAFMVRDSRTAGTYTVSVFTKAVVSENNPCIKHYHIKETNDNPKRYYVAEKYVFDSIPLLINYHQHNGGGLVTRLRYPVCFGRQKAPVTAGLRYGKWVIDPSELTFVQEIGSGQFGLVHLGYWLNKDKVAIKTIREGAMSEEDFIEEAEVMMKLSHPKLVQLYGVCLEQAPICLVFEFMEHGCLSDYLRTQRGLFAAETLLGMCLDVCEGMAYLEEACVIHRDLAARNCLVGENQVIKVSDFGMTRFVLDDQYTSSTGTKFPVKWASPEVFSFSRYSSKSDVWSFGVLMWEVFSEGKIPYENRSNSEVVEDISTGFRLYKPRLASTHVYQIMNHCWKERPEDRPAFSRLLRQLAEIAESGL
As to conditions: at 0.1 µM.

Vascular endothelial growth factor receptor 3 (Homo sapiens), sequence (P35916 whole entry): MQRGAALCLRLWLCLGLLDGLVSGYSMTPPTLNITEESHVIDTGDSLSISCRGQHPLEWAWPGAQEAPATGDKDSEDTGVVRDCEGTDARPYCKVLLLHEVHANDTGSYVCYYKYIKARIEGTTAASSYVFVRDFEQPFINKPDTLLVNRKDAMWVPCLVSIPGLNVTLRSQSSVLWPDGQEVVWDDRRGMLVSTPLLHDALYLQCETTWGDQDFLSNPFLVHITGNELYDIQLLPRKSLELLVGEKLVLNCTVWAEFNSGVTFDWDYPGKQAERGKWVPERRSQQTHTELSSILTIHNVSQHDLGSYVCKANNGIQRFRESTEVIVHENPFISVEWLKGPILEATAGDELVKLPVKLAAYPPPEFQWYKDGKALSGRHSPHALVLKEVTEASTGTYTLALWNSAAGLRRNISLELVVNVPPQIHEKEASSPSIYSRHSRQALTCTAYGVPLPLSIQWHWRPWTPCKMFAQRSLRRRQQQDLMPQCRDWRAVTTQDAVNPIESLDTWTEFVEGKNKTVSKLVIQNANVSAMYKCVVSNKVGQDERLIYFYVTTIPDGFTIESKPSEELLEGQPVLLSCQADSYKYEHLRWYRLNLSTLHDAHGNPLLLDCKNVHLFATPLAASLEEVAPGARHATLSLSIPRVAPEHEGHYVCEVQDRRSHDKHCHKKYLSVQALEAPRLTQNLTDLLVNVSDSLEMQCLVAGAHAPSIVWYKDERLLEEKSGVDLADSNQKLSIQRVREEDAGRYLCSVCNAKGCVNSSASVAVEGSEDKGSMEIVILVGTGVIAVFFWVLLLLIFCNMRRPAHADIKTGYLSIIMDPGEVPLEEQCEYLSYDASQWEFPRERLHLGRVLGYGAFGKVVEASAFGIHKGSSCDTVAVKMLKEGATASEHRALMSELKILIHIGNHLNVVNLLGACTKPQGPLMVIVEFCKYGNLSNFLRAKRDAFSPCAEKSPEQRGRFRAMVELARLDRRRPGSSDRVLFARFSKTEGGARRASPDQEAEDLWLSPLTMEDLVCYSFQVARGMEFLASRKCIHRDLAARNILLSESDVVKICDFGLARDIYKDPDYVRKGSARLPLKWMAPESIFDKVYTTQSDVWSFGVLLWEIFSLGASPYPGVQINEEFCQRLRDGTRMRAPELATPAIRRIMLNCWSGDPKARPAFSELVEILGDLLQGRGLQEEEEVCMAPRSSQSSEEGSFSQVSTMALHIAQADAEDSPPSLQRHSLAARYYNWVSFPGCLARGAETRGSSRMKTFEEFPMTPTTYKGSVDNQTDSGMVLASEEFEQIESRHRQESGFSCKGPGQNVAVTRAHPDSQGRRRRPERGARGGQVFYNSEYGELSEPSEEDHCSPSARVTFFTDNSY
Tyrosine-protein kinase Fyn (Homo sapiens), sequence (P06241 2-537 limits assumed): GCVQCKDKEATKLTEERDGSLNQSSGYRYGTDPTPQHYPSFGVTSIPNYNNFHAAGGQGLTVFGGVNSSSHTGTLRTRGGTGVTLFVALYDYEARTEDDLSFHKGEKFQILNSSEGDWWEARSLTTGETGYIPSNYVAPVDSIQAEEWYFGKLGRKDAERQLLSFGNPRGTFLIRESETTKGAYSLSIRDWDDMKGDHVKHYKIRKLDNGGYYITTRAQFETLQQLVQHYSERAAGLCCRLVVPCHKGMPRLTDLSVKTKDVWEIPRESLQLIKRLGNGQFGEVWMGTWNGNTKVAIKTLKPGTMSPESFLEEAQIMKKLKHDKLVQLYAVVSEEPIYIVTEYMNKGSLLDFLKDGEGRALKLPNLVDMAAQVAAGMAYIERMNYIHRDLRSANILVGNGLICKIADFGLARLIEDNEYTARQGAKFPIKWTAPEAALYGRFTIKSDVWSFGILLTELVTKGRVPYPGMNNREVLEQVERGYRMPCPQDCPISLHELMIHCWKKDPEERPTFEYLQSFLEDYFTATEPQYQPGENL
Macrophage colony-stimulating factor 1 receptor (Homo sapiens), sequence (P07333 whole entry): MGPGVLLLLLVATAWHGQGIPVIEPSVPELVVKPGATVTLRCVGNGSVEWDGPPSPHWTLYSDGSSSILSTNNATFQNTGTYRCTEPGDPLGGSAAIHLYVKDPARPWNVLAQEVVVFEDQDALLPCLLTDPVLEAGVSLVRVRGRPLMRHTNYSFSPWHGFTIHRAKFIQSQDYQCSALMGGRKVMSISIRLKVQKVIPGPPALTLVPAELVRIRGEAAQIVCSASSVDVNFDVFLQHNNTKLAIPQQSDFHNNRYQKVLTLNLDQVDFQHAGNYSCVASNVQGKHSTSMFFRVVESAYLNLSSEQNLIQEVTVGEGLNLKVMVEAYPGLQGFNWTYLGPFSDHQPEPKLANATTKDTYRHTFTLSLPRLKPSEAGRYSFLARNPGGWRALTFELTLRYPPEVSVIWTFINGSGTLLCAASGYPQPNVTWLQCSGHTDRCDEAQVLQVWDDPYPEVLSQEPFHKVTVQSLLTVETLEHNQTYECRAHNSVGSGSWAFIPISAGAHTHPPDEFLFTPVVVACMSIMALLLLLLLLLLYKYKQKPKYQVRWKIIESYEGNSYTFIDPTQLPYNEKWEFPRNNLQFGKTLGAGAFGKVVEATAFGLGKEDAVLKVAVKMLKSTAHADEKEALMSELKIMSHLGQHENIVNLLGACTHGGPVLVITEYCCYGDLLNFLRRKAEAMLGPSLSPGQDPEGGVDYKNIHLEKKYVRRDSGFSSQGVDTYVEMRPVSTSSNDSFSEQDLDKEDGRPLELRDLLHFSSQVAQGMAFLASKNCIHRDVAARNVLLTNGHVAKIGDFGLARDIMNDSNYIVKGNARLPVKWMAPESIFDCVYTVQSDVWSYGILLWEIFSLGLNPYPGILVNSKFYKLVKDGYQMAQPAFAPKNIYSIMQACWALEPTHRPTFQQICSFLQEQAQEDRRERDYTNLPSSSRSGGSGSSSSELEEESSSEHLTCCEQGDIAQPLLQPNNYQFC
Insulin receptor (Homo sapiens), sequence (P06213 28-758 limits assumed): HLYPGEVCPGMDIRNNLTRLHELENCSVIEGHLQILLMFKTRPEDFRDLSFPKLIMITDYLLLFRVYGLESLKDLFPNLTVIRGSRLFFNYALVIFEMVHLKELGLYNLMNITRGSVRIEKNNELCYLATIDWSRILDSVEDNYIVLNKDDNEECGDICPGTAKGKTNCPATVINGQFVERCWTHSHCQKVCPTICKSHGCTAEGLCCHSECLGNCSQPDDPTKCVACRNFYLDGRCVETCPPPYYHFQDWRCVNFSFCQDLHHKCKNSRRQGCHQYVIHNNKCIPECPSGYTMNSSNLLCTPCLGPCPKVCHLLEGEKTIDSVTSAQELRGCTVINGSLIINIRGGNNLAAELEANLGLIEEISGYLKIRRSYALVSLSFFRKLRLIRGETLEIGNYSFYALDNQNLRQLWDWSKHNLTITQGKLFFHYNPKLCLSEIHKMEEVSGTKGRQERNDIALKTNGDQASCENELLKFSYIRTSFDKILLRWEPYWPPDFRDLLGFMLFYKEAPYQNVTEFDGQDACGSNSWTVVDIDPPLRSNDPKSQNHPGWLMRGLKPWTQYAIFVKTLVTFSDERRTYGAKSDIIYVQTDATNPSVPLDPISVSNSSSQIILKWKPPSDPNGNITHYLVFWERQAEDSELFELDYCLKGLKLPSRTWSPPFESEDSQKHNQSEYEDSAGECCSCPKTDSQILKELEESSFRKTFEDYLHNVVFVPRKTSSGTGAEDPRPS
Insulin receptor (Homo sapiens), sequence (P06213 763-1382 limits assumed): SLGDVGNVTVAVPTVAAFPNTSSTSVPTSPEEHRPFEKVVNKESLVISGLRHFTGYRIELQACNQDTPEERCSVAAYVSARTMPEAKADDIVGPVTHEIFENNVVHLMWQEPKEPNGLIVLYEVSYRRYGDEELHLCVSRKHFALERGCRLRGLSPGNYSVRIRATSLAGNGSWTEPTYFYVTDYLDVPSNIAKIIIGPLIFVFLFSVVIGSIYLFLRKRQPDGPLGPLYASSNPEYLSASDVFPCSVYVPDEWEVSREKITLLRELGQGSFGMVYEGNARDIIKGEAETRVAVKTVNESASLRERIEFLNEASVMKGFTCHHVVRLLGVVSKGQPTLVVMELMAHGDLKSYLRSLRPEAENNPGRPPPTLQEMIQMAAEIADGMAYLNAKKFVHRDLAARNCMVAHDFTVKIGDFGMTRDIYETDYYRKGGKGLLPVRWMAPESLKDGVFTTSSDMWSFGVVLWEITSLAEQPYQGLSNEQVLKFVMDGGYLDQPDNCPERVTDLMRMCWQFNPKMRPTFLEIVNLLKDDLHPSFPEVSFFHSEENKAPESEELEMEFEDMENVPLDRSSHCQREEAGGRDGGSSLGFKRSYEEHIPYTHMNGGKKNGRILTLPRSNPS
Serine/threonine-protein kinase PLK1 (Homo sapiens), sequence (P53350 whole entry): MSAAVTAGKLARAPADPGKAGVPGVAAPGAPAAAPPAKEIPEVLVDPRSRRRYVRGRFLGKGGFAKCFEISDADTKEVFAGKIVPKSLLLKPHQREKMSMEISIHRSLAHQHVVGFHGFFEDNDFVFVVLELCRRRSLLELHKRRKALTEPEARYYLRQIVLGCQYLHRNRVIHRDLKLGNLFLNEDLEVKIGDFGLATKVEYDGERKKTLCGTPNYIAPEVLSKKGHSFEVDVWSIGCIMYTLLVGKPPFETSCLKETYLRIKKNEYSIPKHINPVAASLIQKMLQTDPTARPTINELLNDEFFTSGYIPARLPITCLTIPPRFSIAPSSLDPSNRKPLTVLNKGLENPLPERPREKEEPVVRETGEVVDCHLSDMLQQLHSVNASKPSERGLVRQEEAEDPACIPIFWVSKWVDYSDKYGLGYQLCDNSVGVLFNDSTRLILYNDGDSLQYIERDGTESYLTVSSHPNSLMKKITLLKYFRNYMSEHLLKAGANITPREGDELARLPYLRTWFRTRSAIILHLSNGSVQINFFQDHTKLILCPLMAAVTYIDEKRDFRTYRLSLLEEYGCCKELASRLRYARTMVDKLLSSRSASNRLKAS

Usually inhibition stands for the change of the read-out against control, counted positive when it falls. In the case of `CCn1c(-c2nonc2N)nc2c(C#CCN)ncc(OCCCN)c21`, the inhibition in [1] was -9.04%; in experiment [2], -5.66%; in [3], -6.34%; in experiment [4], -4.74%; in experiment [5] it was 7.13%; in experiment [6] it was -2.4%. In addition, the inhibition is 1.59% in [7]; -1.23% in [8]; 0.9% in experiment [9]; 0.54% in [10]; -1.61% in experiment [11]; 0.79% in [12]. Moreover, the inhibition in experiment [13] is -3.58%; in [14] it was -5.07%; in experiment [15], -6.11%; in experiment [16], -5.48%; in experiment [17], -4.01%; in experiment [18], -0.39%. Also, the inhibition is 0.07% in experiment [19] and 0.2% in experiment [20].

Regarding `NS(=O)(=O)c1ccc(-c2ccc3c(NC(=O)C4CC4)n[nH]c3c2)cc1`, the inhibition in [1] was 3.68%; in [2] it was 2.16%; in [3], 2.23%; in experiment [4] it was 2.82%; in [5], 8.24%; in [6], 0.96%. Moreover, the inhibition in experiment [7] amounted to 1.51%; in experiment [8] it was 0.18%; in experiment [9], 1.78%; in experiment [10], 1.45%; in experiment [11], 2.42%; in experiment [12], 4.22%. Further, the inhibition in experiment [13] is 9.28%; in [14], 0.89%; in [15], 1.61%; in experiment [16], 1.23%; in experiment [17], 2.43%; in experiment [18], 3.82%. The inhibition in experiment [19] was found to be 2.73%; in experiment [20], 1.9%.

For the compound `NC(=O)c1sc(-n2cnc3cc(C(F)(F)F)ccc32)cc1OCc1ccccc1Br`, the inhibition in experiment [1] was determined as 10.3%; in [2] it was 21%; in experiment [3], 69.5%; in [4], 2.94%; in experiment [5] it was 4.97%; in [6], 2.24%. Besides, the inhibition in experiment [7] was 4.4%; in experiment [8], -0.7%; in experiment [9] it was 3.85%; in [10], 2.13%; in experiment [11], 7.58%; in experiment [12] it was 2.82%. Besides, the inhibition in [13] was 0.29%; in [14], -2.64%; in experiment [15] it was 0.95%; in experiment [16], 0.33%; in experiment [17], 1.77%; in [18], 1.13%. Moreover, the inhibition in experiment [19] was -0.33%; in experiment [20], -0.64%.

On to `COc1cc(C=NNc2ncnc3c2cnn3Cc2ccccc2)ccc1O`, for which the inhibition in experiment [1] was -0.84%; in experiment [2] it was -3.5%; in [3], -2.85%; in experiment [4] it was -6.4%; in experiment [5], 2.91%; in experiment [6] it was 0.12%. The inhibition in experiment [7] worked out at 0.41%; in experiment [8], 14.5%; in experiment [9], 58.7%; in experiment [10] it was 6.12%; in experiment [11] it was 4.87%; in experiment [12], 3.29%. The inhibition is 33.7% in [13]; -3.54% in [14]; -1.6% in experiment [15]; -3.1% in [16]; -3.04% in experiment [18]; -4.41% in [19]. In experiment [20], the inhibition was -1.61%.
